Among all 69,000 compounds or so, about 8,600 (12%) showed an effect of 50% or more. This excerpt belongs to a sample that is enriched for strong results.
System: Plasmodium berghei
Test: Screen against P. berghei liver stage (PbLuc), transformed with Luciferase, at 10uM
Assay type: functional, HepG2
Conditions: tested at 10 uM

Going from `COC(=O)c1cc(OC)c(OC)cc1N(C)S(C)(=O)=O` to `COc1ccc(-c2cc(N)on2)cc1OC`, the INHIBITION falls from 44.3% to 26.3%.

First: CN(C)CC(=O)N1CC2(CCN(C(=O)Nc3ccccc3)C2)C1
Second: CC(=O)N1CCO[C@@H]2CN(C(=O)NCc3ccccc3)CC[C@@H]2C1
The INHIBITION of the first is lower: 0.112% for the first, 51.2% for the second.

First: Cc1nc(CC(=O)NS(=O)(=O)c2cccc3cnccc23)cs1
Second: CCOc1ncccc1NC(=O)c1ccc(C)s1
The INHIBITION of the first is lower: 6.33% for the first, 23.2% for the second.

Compared with `CCN1C[C@H]2C3(CCN(S(=O)(=O)CC)CC3)CC[C@@]2(C(=O)N(C)C)C1`, `CC(=O)N(Cc1noc(C)n1)C1CCN(CC2(O)CCCCC2)C1` (stereo not drawn) is higher in INHIBITION: 13.7% for the first, 33.7% for the second.

First: COc1cc2c(cc1CN1CCCCC1CN1CCOCC1)CCC2 (stereo not drawn)
Second: COc1cccc(CN2CCCCC2CN2CCOCC2)c1F (stereo not drawn)
The INHIBITION of the first is lower: 13.9% for the first, 60.4% for the second.

Compared with `COc1cccc(CN2C[C@H]3CC[C@H]2C3)c1OCCN1CCOCC1`, `c1nc(CCC2CCCN2)cc(N2CCCOCC2)n1` (stereo not drawn) is higher in INHIBITION: -14.5% for the first, 48.9% for the second.

First: CCc1nc(Cn2ccnc2-c2nccn2C)no1
Second: CCc1nc(CCn2ccnc2-c2nccn2C)no1
The INHIBITION of the first is lower: 45.2% for the first, 65.6% for the second.

First: CCc1nc(CCn2cc(-c3nccn3C)nn2)no1
Second: CCc1nnc(Sc2nn3cc(C)nc3s2)n1C
The INHIBITION of the first is higher: 23% for the first, -9.8% for the second.

Compared with `CS(=O)(=O)c1cc(Cl)cnc1C1CCN(C(=O)C2CCOCC2)CC1`, `O=C(c1ccco1)N1CC[C@@H]2CN(C3CCOCC3)CCO[C@@H]2C1` is lower in INHIBITION: 24.8535% for the first, 22.2% for the second.

First: Cc1cccc(CN2C(=O)CC[C@@H]3[C@H]2CCN3C(=O)c2ccsc2)n1
Second: Cc1cccc(N2CC[C@@H]3CN(C(=O)c4ccco4)CCO[C@@H]3C2)n1
The INHIBITION of the first is lower: 14.8% for the first, 49.5% for the second.

Going from `COCCOc1ncccc1NCc1nc2ccccc2n1C` to `COCCOc1ccc(F)cc1NCc1nc2ccccc2n1C`, the INHIBITION rises from -16% to -3.12%.

Going from `COc1cc(F)c(NCc2nc3ccccc3n2C)cc1OC` to `COCc1cc(CNc2cnn(CC(F)F)c2)ccc1OC`, the INHIBITION falls from 59.8% to 38.2%.

First: O=C(c1ccc(Cl)cc1)N1CCC(N2CCCNC2=O)CC1
Second: CCOc1ccc(CN2CCN(C(=O)c3cc(C4CC4)[nH]n3)CC2)cc1
The INHIBITION of the first is lower: 40.8% for the first, 48.1% for the second.

First: CCN1CCN(C(=O)CCn2cccc2)CC1
Second: CCn1nc(C)c(NC(=O)CN2CCN(C(C)=O)CC2)c1C
The INHIBITION of the first is higher: 2.69% for the first, -4.23% for the second.

Compared with `COCCN1CC(c2cc(O)nc(NC(C)C)n2)CC1=O` (stereo not drawn), `COc1ccc(CC(=O)N2CCCC(c3cc(C)[nH]n3)C2)cc1` (stereo not drawn) is higher in INHIBITION: -17.7% for the first, 28.62% for the second.

Going from `Cc1cc(C)n(CC2CN(Cc3ccc4c(c3)OCCO4)CCO2)n1` (stereo not drawn) to `Nc1cc(CCC2CN(Cc3ccc4c(c3)OCCO4)CCO2)ccn1` (stereo not drawn), the INHIBITION rises from 14.3% to 69.3%.

Going from `c1ccc(CCCC2CN(Cc3ncc[nH]3)CCO2)cc1` (stereo not drawn) to `Nc1cc(CCC2CN(Cc3cccc(C(=O)O)c3)CCO2)ccn1` (stereo not drawn), the INHIBITION rises from 28.5% to 45.6%.

Going from `COc1ccc(CC2CN(Cc3cncn3C)CCO2)cc1` (stereo not drawn) to `COc1ccc(CN2CCOC(CCc3ccnc(N)c3)C2)cc1` (stereo not drawn), the INHIBITION rises from 47.1% to 87.1%.

First: Nc1cc(CCC2CN(Cc3ccc(C(=O)O)cc3)CCO2)ccn1 (stereo not drawn)
Second: Nc1cc(CCC2CN(Cc3ccc4cc[nH]c4c3)CCO2)ccn1 (stereo not drawn)
The INHIBITION of the first is lower: 32.8% for the first, 78.2% for the second.

Compared with `CNc1nccnc1C1CN(Cc2ccc3[nH]ccc3c2)CCO1` (stereo not drawn), `Fc1ccc(CN2CCCC(c3nccnc3-n3ccnc3)C2)cc1` (stereo not drawn) is lower in INHIBITION: 21.1% for the first, 6.32% for the second.

First: Cc1ccnc(NCc2ccccc2N2CCOCC2)n1
Second: O=C(c1ccccc1N1CCOCC1)N1CCCC(n2ccnc2)C1 (stereo not drawn)
The INHIBITION of the first is higher: 46.3% for the first, 22.1% for the second.

Compared with `Cc1[nH]nc2ncc(C(=O)N3CCN(CC(C)O)CC3)cc12` (stereo not drawn), `Cc1ccc(C2(O)CCN(C(=O)c3ccc(S(N)(=O)=O)cc3)CC2)nc1` is higher in INHIBITION: -0.96% for the first, 38% for the second.

Compared with `Cc1ccc(OCC2CCCN(C(=O)c3csc(CN(C)C)n3)C2)cc1` (stereo not drawn), `NC(=O)[C@@H]1CCCN1C(=O)c1csc(-c2ccc(C(F)(F)F)cc2)n1` is lower in INHIBITION: 31% for the first, 28.4% for the second.

Compared with `c1cnc(N2CCOC3(CCN(CC4CCOC4)CC3)C2)nc1` (stereo not drawn), `CS(=O)(=O)N1CC2(CCN(CC3CCCCC3)CC2)Cc2ccccc21` is higher in INHIBITION: 8.64% for the first, 46.6% for the second.

Going from `CCNC(=O)c1ccc(NC2CCOC3(CCCC3)C2)nn1` (stereo not drawn) to `CCC(=O)NC1CCCN(Cc2ccc(NC(C)=O)cc2)C1` (stereo not drawn), the INHIBITION rises from 24.6% to 27.6%.

Compared with `O=C(c1ccco1)N1CCO[C@@H]2CN(c3ncc(F)cn3)CC[C@@H]2C1`, `CCc1cnc(N2CC[C@@H]3CN(C(=O)c4ccco4)CCO[C@@H]3C2)nc1` is higher in INHIBITION: 42.6% for the first, 92.5% for the second.

Compared with `O=C(c1ccco1)N1CCO[C@@H]2CNCC[C@@H]2C1`, `CC(=O)N1CC[C@@H]2CN(C(=O)c3ccco3)CCO[C@@H]2C1` is higher in INHIBITION: -0.388% for the first, 48.3% for the second.

First: O=C(c1ccco1)N1CCO[C@@H]2CN(c3ccccn3)CC[C@@H]2C1
Second: O=C(c1ccco1)N1CCO[C@@H]2CN(c3ccccc3)CC[C@@H]2C1
The INHIBITION of the first is lower: -26.5% for the first, 84.7% for the second.

Compared with `O=C(c1ccco1)N1CCO[C@@H]2CN(CC3CC3)CC[C@@H]2C1`, `O=C(c1ccco1)N1CCO[C@@H]2CN(Cc3nccs3)CC[C@@H]2C1` is lower in INHIBITION: 85.8% for the first, -5.89% for the second.

First: O=C(CCO)N1CC[C@@H]2CN(C(=O)c3ccco3)CCO[C@@H]2C1
Second: CC(=O)N1CCO[C@@H]2CN(C(=O)NCc3cccnc3)CC[C@@H]2C1
The INHIBITION of the first is higher: 80% for the first, 12.1% for the second.

Going from `CCc1cnc(N2CC[C@@H]3CN(C(C)=O)CCO[C@@H]3C2)nc1` to `CN1CCO[C@@H]2CN(C(=O)NCc3ccccc3)CC[C@@H]2C1`, the INHIBITION falls from 45.8% to 16.8%.

First: CC(NC(=O)N1CCCC1)c1ccc(S(N)(=O)=O)cc1 (stereo not drawn)
Second: Cc1cc(C)n(CC(=O)N2CCCC(c3cc4cccnc4[nH]3)C2)n1 (stereo not drawn)
The INHIBITION of the first is higher: 33.7% for the first, 30.4% for the second.

First: Cc1cc(CN(C)C(=O)C(c2ccccc2F)N(C)C)ccn1 (stereo not drawn)
Second: CC(C)OCCCN(Cc1ccncc1)Cc1cc(F)cc(F)c1
The INHIBITION of the first is higher: 30% for the first, -26.2% for the second.

Compared with `CN(C)C(=O)CO[C@H]1CN(Cc2cccc(F)c2)[C@@H]2CCCO[C@H]12`, `CN(C)C(=O)N1C[C@H]2CC[C@@H](C1)N(Cc1ccc3nsnc3c1)C2` is lower in INHIBITION: 43.1% for the first, 21.8% for the second.

Compared with `Fc1ccc(CN2CCCC(c3cc4ncccc4[nH]3)C2)cc1` (stereo not drawn), `CCOc1ccc(CN2CCCC(c3cc4ncccc4[nH]3)C2)cc1` (stereo not drawn) is lower in INHIBITION: 85.65% for the first, 81.5% for the second.

Going from `O[C@@H]1CN(Cc2ccc(F)cc2)CC[C@H]1NCc1ccccn1` to `CC(=O)Nc1ccc(CN2CCCC(c3cc4ncccc4[nH]3)C2)cc1` (stereo not drawn), the INHIBITION rises from 28.55% to 50.95%.

Compared with `CCOc1nnc(CN2CCCC(c3nc4ccccc4[nH]3)C2)s1` (stereo not drawn), `CCN1CCCC(CN(C)c2nccc(-c3ccc(C)nc3C)n2)C1` (stereo not drawn) is higher in INHIBITION: 22.8% for the first, 76.7% for the second.

First: Cn1cc(CN2CCC(c3[nH]ncc3S(C)(=O)=O)C2)cn1 (stereo not drawn)
Second: O=C(c1ccncn1)N1C[C@@H]2CN(Cc3cccnc3)CCO[C@@H]2C1
The INHIBITION of the first is lower: 8.53% for the first, 17.5% for the second.

Compared with `Cc1noc(C)c1CCC(=O)N1CCOCC1CCc1cnccn1` (stereo not drawn), `CCOC(=O)COc1cccc(NC(=O)C2COCCO2)c1` (stereo not drawn) is lower in INHIBITION: 25.8% for the first, 8.24% for the second.

First: Cc1cnn(CCC(=O)N2CCN(C(=O)C3CC3)[C@@H]3CS(=O)(=O)C[C@@H]32)c1
Second: COCCC(=O)NCC1CCC(C(c2ccccn2)N(C)C)CC1 (stereo not drawn)
The INHIBITION of the first is lower: 3% for the first, 3.48% for the second.

Compared with `CC(C)(C)c1nc(CC(=O)N2CCCC(n3cncn3)C2)cs1` (stereo not drawn), `CN(C)C(=O)N1Cc2nnn(C)c2C(COCc2cccnc2)C1` (stereo not drawn) is lower in INHIBITION: 47.65% for the first, 27.6% for the second.

Going from `OC(COCc1ccccc1)CSc1nnc2ccccn12` (stereo not drawn) to `OC(COCc1cccs1)CSc1nnc2ccccn12` (stereo not drawn), the INHIBITION rises from 42.6% to 56.5%.

First: OC(COCc1cccs1)Cn1cc(-n2cccc2)cn1 (stereo not drawn)
Second: OC(COCc1cccs1)Cn1cc(Br)cn1 (stereo not drawn)
The INHIBITION of the first is higher: 8.46% for the first, -28.4% for the second.

First: OC(COCc1cccs1)Cn1cc(Cl)cn1 (stereo not drawn)
Second: OC(COCc1ccco1)CSc1nnc2ccccn12 (stereo not drawn)
The INHIBITION of the first is higher: 75.2% for the first, 14.8% for the second.

Going from `CSCC(=O)NC1CC(=O)N(CCc2ccccc2)C1` (stereo not drawn) to `O=C(OCc1ccccc1)c1cccc(NC(=O)C2COCCO2)c1` (stereo not drawn), the INHIBITION rises from -17.6% to 7.44%.

First: O=C(Nc1ccc2c(ccn2CCN2CCOCC2)c1)c1ccccn1
Second: O=C(Nc1cccc(OCc2cccc(F)c2)c1)C1COCCO1 (stereo not drawn)
The INHIBITION of the first is higher: -4.15% for the first, -47.4% for the second.

Compared with `CCOCCN1CCN(c2ncccc2C#N)CC1CC` (stereo not drawn), `Cc1ccc(-c2ccnc(N(C)CC3CCCN3C)n2)c(C)n1` (stereo not drawn) is higher in INHIBITION: 4.03% for the first, 10.6% for the second.

Compared with `CCOCc1cccc(NC(=O)C2COCCO2)c1` (stereo not drawn), `O=C(Nc1ccc(OCc2cccc(F)c2)c(F)c1)C1COCCO1` (stereo not drawn) is higher in INHIBITION: 59.3% for the first, 78.4% for the second.

First: O=C(Nc1cccc(OCc2ccc(F)cc2)c1)C1COCCO1 (stereo not drawn)
Second: COc1ccc(CN2CCCCC2c2n[nH]cc2-c2cc(C)no2)cc1 (stereo not drawn)
The INHIBITION of the first is lower: 10.3% for the first, 34.1% for the second.

First: Cc1ccc(-c2ccnc(N(C)CC3CCCO3)n2)c(C)n1 (stereo not drawn)
Second: CCc1ccc(CN2CCCCC2c2n[nH]cc2-c2cc(C)no2)cc1 (stereo not drawn)
The INHIBITION of the first is lower: 47.4% for the first, 66.6% for the second.

Compared with `CC(C)n1c(=O)[nH]c2cn(-c3ccc(Cl)cc3)c(=O)n21`, `Cc1cccc(CN2CCCCC2c2n[nH]cc2-c2cc(C)no2)c1` (stereo not drawn) is higher in INHIBITION: -10.1% for the first, 31.3% for the second.

In the case of `CCN1CCc2c(sc3c2C(=O)NC(C=Cc2ccco2)N3)C1` (stereo not drawn), the INHIBITION was 49.9%.

— ChEMBL document CHEMBL4513216, “Probing the Open Global Health Chemical Diversity Library for Multistage-Active Starting Points for Next-Generation Antimalarials” (ACS Infect Dis, 2020)
